Source: PubChem (Broad Institute)
Only a sample is shown.
aSyn UTR act – Activators working through SNCA 5'UTR binding (MLPCN); activity score, % (tested at 7.5 µM), hits read low; AID 1814; alpha-synuclein 5'UTR reporter, activators screen; 300,000 tested, 7.1% active; in the data active = activity score below about -60%
* = called active by the depositor.

How did CC(=O)c1cccc(Nc2nc(-c3cccnc3)cs2)c1 do in these assays?
aSyn UTR act: -230*

How did Cc1nc2cc(-c3ccccc3)nn2c(C)c1CCC(=O)NCc1ccco1 do in these assays?
aSyn UTR act: 53

Results for Cc1cccc(OCc2n(CC(=O)OC3CC(C)CCC3C(C)C)c3ccccc3[n+]2C)c1 (configuration not stated) ?
aSyn UTR act: 60

What do the screens show for `O=C(Nc1ccc(Nc2ccccc2)cc1)c1ccccc1`?
aSyn UTR act: -176*

How did N/C(=N\OC(=O)COc1ccc(Cl)cc1Br)c1cccnc1 do in these assays?
aSyn UTR act: -157*

What do the screens show for `O=c1c2ccccc2nc(SCc2nc3ccccc3s2)n1CCCO`?
aSyn UTR act: -182*

Results for COc1ccc(/C=C/c2nc(N)nc(-c3ccccc3O)n2)cc1 ?
aSyn UTR act: -116*

Results for CCN(CC)CCNc1cc(C)nc2c1C(=O)C(=O)C=C2N1CCCCC1 ?
aSyn UTR act: 81

How did CCOC(=O)c1sc(=NC(=O)c2ccc(F)cc2)n(C)c1C do in these assays?
aSyn UTR act: -104*

How did Oc1ccc(-c2csc(Nc3ncccn3)n2)cc1O do in these assays?
aSyn UTR act: -178*

How did Cc1ccc(SCCC(=O)N2CCC(C)CC2)cc1 do in these assays?
aSyn UTR act: -92*

Results for COC(=O)C(Cc1ccc(OC(=O)c2ccccc2C)cc1)N1Cc2ccccc2C1=O (configuration not stated) ?
aSyn UTR act: -142*

How did S=C(Nc1ccc(Br)cc1)NC1CCCC1 do in these assays?
aSyn UTR act: -124*

What do the screens show for `N#Cc1cnn2c1nc(N1CCCCC1)c1ccccc12`?
aSyn UTR act: 64

How did O=C(Nc1nnc(-c2ccc(Cl)cc2)o1)C1CCCCC1 do in these assays?
aSyn UTR act: -80*

Results for COc1ccc(C(=O)Oc2ccc3oc(=O)sc3c2)cc1 ?
aSyn UTR act: -89*

What do the screens show for `COc1ccccc1C(=O)Nc1ccc2c(c1)nc(CCNC(=O)c1ccco1)n2C`?
aSyn UTR act: -295*

How did COc1ccc(C(=O)C(CCC(CNC(C)(C)C)C(=O)c2ccc(OC)cc2)CNC(C)(C)C)cc1 (configuration not stated) do in these assays?
aSyn UTR act: 65

Results for CCOc1ccc2nc(NC(=O)C3=NNC(=O)CC3)sc2c1 ?
aSyn UTR act: -73*

How did O=C(Nc1cccc2ncccc12)c1cc([N+](=O)[O-])ccc1Cl do in these assays?
aSyn UTR act: -62*

Results for COc1ccc(OCc2cc(C(=O)NC(C)c3csc(C)n3)no2)c(Cl)c1 (configuration not stated) ?
aSyn UTR act: -119*

Results for CN(Cc1cnc2nc(N)nc(N)c2n1)c1ccc(C(=O)N[C@@H](CCC(=O)O)C(=O)O)cc1 ?
aSyn UTR act: 78

How did Cc1ccc(-n2nnnc2Sc2ccc(S(=O)(=O)NCCN(C)C)cc2[N+](=O)[O-])cc1 do in these assays?
aSyn UTR act: -93*

How did COc1ccc(-c2noc(C3CCCN(C(=O)c4ccccc4)C3)n2)cc1 (configuration not stated) do in these assays?
aSyn UTR act: -76*

What do the screens show for `COc1cc(/C=N/Nc2nc(Nc3ccccc3)nc(-n3nc(C)cc3C)n2)cc(OC)c1OC`?
aSyn UTR act: -68*

Results for CN1CCN(CCOc2ccc(-c3ccccc3)cc2)CC1 ?
aSyn UTR act: -110*

How did Cc1ccc(-c2csc(NC(=O)c3ccco3)n2)cc1C do in these assays?
aSyn UTR act: -209*

How did CC(=O)COc1ccc2cc(-c3ccccc3)c(=O)oc2c1 do in these assays?
aSyn UTR act: -64*

Results for C/C(CC(=O)Nc1ccc(Cl)c(C(F)(F)F)c1)=N\NC(=O)c1ccccc1O ?
aSyn UTR act: -82*

How did O=C(Nc1ccccc1)c1nnn(Cc2ccccc2)c1NC(=O)C(F)(F)F do in these assays?
aSyn UTR act: -72*

Results for CCOC(=O)c1ccc(Nc2nc(=O)c3cccnc3s2)cc1 ?
aSyn UTR act: -133*

How did CCOC(=O)c1cnc2cc(-c3ccc(C(C)(C)C)cc3)nn2c1N do in these assays?
aSyn UTR act: -232*

How did O=C1/C(=C/c2ccc(N3CCOCC3)o2)SC(=Nc2ccccc2)N1CCc1c[nH]c2ccccc12 do in these assays?
aSyn UTR act: -121*

Results for CCOC(=O)c1sc(NC(=O)CSc2nc3c(cc2C#N)CCCCC3)c(C#N)c1C ?
aSyn UTR act: -143*

How did COc1ccc(OCc2cc(C(=O)O)c(C)o2)cc1 do in these assays?
aSyn UTR act: -93*

What do the screens show for `NC(=O)c1c(NC(=O)c2ccc(F)cc2Cl)sc2c1CCC2`?
aSyn UTR act: -96*

How did Cc1cc(/C=N/Nc2nc(N)ncc2[N+](=O)[O-])c(C)n1-c1ccccc1F do in these assays?
aSyn UTR act: 73

What do the screens show for `CC(=O)NC1=NC(=O)/C(=C/c2cc(C)n(-c3ccc(NC(C)=O)cc3)c2C)S1`?
aSyn UTR act: -80*

How did CCCc1cc(C(=O)NC2CCCCC2)no1 do in these assays?
aSyn UTR act: -146*

Results for CCCCNc1nc(N)nc(-c2cc(Cl)ccc2O)n1 ?
aSyn UTR act: -67*

How did O=C(Nc1ccc(F)cc1)Nc1csc2ccccc12 do in these assays?
aSyn UTR act: -87*

What do the screens show for `O=C(/C=C/c1ccc(F)cc1)NCc1cccs1`?
aSyn UTR act: -112*

What do the screens show for `Cc1ccc(-c2cnc(-c3ccncc3)o2)cc1`?
aSyn UTR act: -157*

What do the screens show for `CN(C)N=Nc1ccc(-c2cn(Cc3ccccc3)cn2)cc1`?
aSyn UTR act: -74*

Results for C/C(=N\Nc1nc(Cl)c(Cl)cc1Cl)c1ccc(S(=O)(=O)NCc2ccco2)cc1 ?
aSyn UTR act: -64*

What do the screens show for `Cc1ccc(N=C/C(C(=O)C(F)(F)F)=C(\O)c2ccco2)cc1Cl`?
aSyn UTR act: -184*

What do the screens show for `OC1CCCN(C(=S)Nc2ccc(SC(F)F)cc2)C1` (configuration not stated)?
aSyn UTR act: -68*

What do the screens show for `Cc1[nH]c2ccccc2c(=O)c1C(=O)/C=C/c1ccccc1`?
aSyn UTR act: -281*

What do the screens show for `S=C(c1ccc(-c2ccc(Cl)cc2)o1)N1CCCCC1`?
aSyn UTR act: -150*

Results for CCOc1ccccc1-c1nc(-c2ccc(NC(=O)c3ccc(Br)o3)cc2)no1 ?
aSyn UTR act: -136*

How did Cc1ccc(NC(=O)c2ccccc2)cc1 do in these assays?
aSyn UTR act: -164*

How did COc1cccc(NC(=O)c2ccc(-c3ccccc3[N+](=O)[O-])o2)c1 do in these assays?
aSyn UTR act: -100*

Results for CCN(CCO)c1ccc(N=Nc2cc(C)[nH]n2)cc1 ?
aSyn UTR act: 102

What do the screens show for `Oc1cc(NCc2cccnc2)ccc1-c1nc2ccccc2o1`?
aSyn UTR act: -100*

What do the screens show for `COc1ccc(/C=C2\SC(=O)N(CCC(=O)N(C)C3CCS(=O)(=O)C3)C2=O)cc1` (configuration not stated)?
aSyn UTR act: -84*

Results for Cc1ccnc(Nc2nc(-c3sc(C)nc3C)cs2)c1 ?
aSyn UTR act: -161*

Results for CC(C)(O)c1cc(=O)sc2nc3ccccc3n12 ?
aSyn UTR act: -103*

What do the screens show for `CCOC(=O)C(C)n1cnc2c(cnn2-c2ccc(Cl)cc2)c1=O` (configuration not stated)?
aSyn UTR act: -135*

What do the screens show for `COc1cccc(C(=O)CSc2nccn2C)c1`?
aSyn UTR act: -84*

Results for CCCCNC(=O)c1cc2ccccc2s1 ?
aSyn UTR act: -108*

Results for COc1ccc(C(=O)Nc2ccc3[nH]ccc3c2)cc1OC ?
aSyn UTR act: -134*

How did N#Cc1c(NC(NC(=O)c2ccco2)C(=O)c2ccccc2)sc2c1CCCC2 (configuration not stated) do in these assays?
aSyn UTR act: -77*

How did CCc1cc(C(=O)NNC(=S)NC2CCCCC2)cs1 do in these assays?
aSyn UTR act: -87*

What do the screens show for `Cc1cc(NC(=O)CSc2ccc(-c3nc4cc(C)c(C)cc4[nH]3)cn2)no1`?
aSyn UTR act: -100*

Results for O=C(/C=C/c1ccccc1)Nc1scc(-c2ccccc2)c1C(=O)O ?
aSyn UTR act: -84*

What do the screens show for `COc1ccc2oc(=O)c(-c3nnc(N)s3)cc2c1`?
aSyn UTR act: -97*
